The text below walks through data of PubChem BioAssay (NCI).

This is part of a sample that, as a whole, favours compounds with a hit. Of some 83,000 tested, about 20% had one in any assay.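 Plates (96-well) were seeded with cells, treated with compound at one concentration, and incubated for 48 hours before percent growth was determined.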 A number with no mark means an inactive call. Calls of active or inactive are those of the source. How the source made its calls: active means growth percent below 10; inactive means the rest.

Among the test systems are 786-0 renal; DU-145 prostate; K-562 leukemia; MALME-3M melanoma; RXF 393 renal; UACC-257 melanoma; SK-MEL-28 melanoma; SK-MEL-2 melanoma; EKVX NSCLC; SN12C renal; UO-31 renal; TK-10 renal; ACHN renal; CAKI-1 renal; A498 renal; CCRF-CEM leukemia; MOLT-4 leukemia; SR leukemia; RPMI-8226 leukemia; OVCAR-8 ovarian.
What all share (assay): NCI-60 one-dose screen, 48 h (100 = growth as untreated, 0 = no growth, -100 = all killed)
What all share (conditions): 10 µM

Take `COc1ccc(Cc2nn(CC(=O)N/N=C/c3ccc([N+](=O)[O-])cc3)c(=O)c3c(C)noc23)cc1`: the growth in the experiment on 786-0 renal was 26.3%; in the experiment on DU-145 prostate it was 88.4%; in the experiment with K-562 leukemia it was 88.4%; in the experiment with MALME-3M melanoma it was 53%; with RXF 393 renal it was 55.5%; with UACC-257 melanoma, 92.8%. The growth was 80.3% with SK-MEL-28 melanoma; 99.1% with SK-MEL-2 melanoma; 86.6% with EKVX NSCLC; 39% in the experiment on SN12C renal; 63% in the experiment on UO-31 renal; 101% in the experiment on TK-10 renal. The growth with ACHN renal is 47.7%; in the experiment with CAKI-1 renal, 53.2%; in the experiment with A498 renal, 111%; in the experiment with CCRF-CEM leukemia, 69.5%; in the experiment on MOLT-4 leukemia it was 90.2%; in the experiment on SR leukemia it was 93.2%. Also, the values for the growth in the experiment on RPMI-8226 leukemia and with OVCAR-8 ovarian were 81.5% and 56.6%, respectively.
Regarding `C#C[C@]1(O)CC[C@H]2[C@@H]3CC=C4c5sc(Nc6cc(C)cc(C)n6)nc5CC[C@]4(C)[C@H]3CC[C@@]21C`, the growth was -52.2% (active) in the experiment on 786-0 renal; 12.9% in the experiment on DU-145 prostate; 4.71% (active) with K-562 leukemia; -39.8% (active) in the experiment with MALME-3M melanoma; -40% (active) in the experiment with RXF 393 renal; -49.4% (active) in the experiment on UACC-257 melanoma. Also, the growth is -56.8% (active) in the experiment on SK-MEL-28 melanoma; -28.4% (active) in the experiment on SK-MEL-2 melanoma; -14% (active) in the experiment with EKVX NSCLC; -3.77% (active) in the experiment on SN12C renal; -65.9% (active) in the experiment with UO-31 renal; 4.66% (active) in the experiment with TK-10 renal. Also, the growth with ACHN renal is 7.43% (active); in the experiment with CAKI-1 renal, -27.6% (active); in the experiment on A498 renal, -73.5% (active); in the experiment on CCRF-CEM leukemia, 5% (active); with MOLT-4 leukemia, 1.29% (active); with SR leukemia it was 3.1% (active). Moreover, the growth in the experiment on RPMI-8226 leukemia was -16% (active); in the experiment with OVCAR-8 ovarian, 4.44% (active).
With `COc1ccc(C2OC[C@@]3(C)C4CC[C@]5(C)C(CC=C6C7CC(C)(C)CC[C@]7(C(=O)O)CC[C@]65C)[C@@]4(C)C[C@@H](O)[C@@H]3O2)cc1` (stereo not given in full), the growth with 786-0 renal is 94.8%; in the experiment on DU-145 prostate, 76.3%; in the experiment with K-562 leukemia, 44%; in the experiment with MALME-3M melanoma it was 99.3%; with RXF 393 renal, 89%; in the experiment on UACC-257 melanoma, 96.3%. Also, the growth was 103% with SK-MEL-28 melanoma; 102% in the experiment on SK-MEL-2 melanoma; 52.9% in the experiment with EKVX NSCLC; 82% in the experiment on SN12C renal; 57.9% in the experiment on UO-31 renal; 76% in the experiment on TK-10 renal. The growth with ACHN renal was 56.8%; with CAKI-1 renal, 73.5%; in the experiment on A498 renal, 102%; with CCRF-CEM leukemia, 50.3%; in the experiment with MOLT-4 leukemia it was 47.2%; in the experiment on SR leukemia it was 54.7%. Also, the growth was 40.3% with RPMI-8226 leukemia and 73.2% in the experiment on OVCAR-8 ovarian.
As to `CC1(C)CC[C@]2(C(=O)O)CC[C@]3(C)C(=CCC4[C@@]5(C)C[C@@H](O)[C@@H]6OC(c7cccc(F)c7)OC[C@@]6(C)C5CC[C@]43C)C2C1` (stereo not given in full), the growth with 786-0 renal was 59.3%; in the experiment on DU-145 prostate, 36.7%; in the experiment on K-562 leukemia it was 21.1%; with MALME-3M melanoma, 70%; in the experiment on RXF 393 renal, 67.2%; in the experiment with UACC-257 melanoma it was 67.8%. Further, the growth was 66% in the experiment on SK-MEL-28 melanoma; 51.1% in the experiment on SK-MEL-2 melanoma; 19.2% in the experiment on EKVX NSCLC; 28.2% in the experiment with SN12C renal; 34.2% in the experiment with UO-31 renal; 32.4% with TK-10 renal. For the same compound, the growth in the experiment on ACHN renal is 17.6%; in the experiment on CAKI-1 renal, 49%; in the experiment with A498 renal it was 78.7%; with CCRF-CEM leukemia it was 32%; with MOLT-4 leukemia it was 18.5%; with SR leukemia it was 22.4%. Further, the growth in the experiment with RPMI-8226 leukemia was 21.1%; in the experiment on OVCAR-8 ovarian, 31.7%.
For `COc1cc(-c2nc3ccc(C)cc3[nH]2)ccc1OCc1nnc(-c2ccccc2Br)o1`, the growth was 31.4% in the experiment with 786-0 renal; 80.7% with DU-145 prostate; 55.8% in the experiment on K-562 leukemia; 66.8% in the experiment on MALME-3M melanoma; 1.93% (active) with RXF 393 renal; 78.3% with UACC-257 melanoma. For the same compound, the growth with SK-MEL-28 melanoma was 70.4%; in the experiment on SK-MEL-2 melanoma it was 85.2%; in the experiment on EKVX NSCLC it was 64.6%; with SN12C renal it was 76.1%; in the experiment on UO-31 renal, 61.8%; in the experiment on TK-10 renal, 116%. Further, the growth in the experiment with ACHN renal is 76.6%; in the experiment with CAKI-1 renal it was 66%; with A498 renal, 108%; with CCRF-CEM leukemia, 19.4%; with MOLT-4 leukemia it was 41.2%; in the experiment with SR leukemia, 59.1%. Also, the growth in the experiment on RPMI-8226 leukemia was 30.1%; with OVCAR-8 ovarian, 63.3%.
On to `Fc1ccc(/C=C/c2nc3ccccc3n3c(-c4ccc(Cl)cc4)nnc23)cc1`, for which the growth in the experiment on 786-0 renal is 73.4%; in the experiment on DU-145 prostate it was 68%; in the experiment with K-562 leukemia it was 10%; with MALME-3M melanoma, 7.93% (active); in the experiment with RXF 393 renal it was 58.8%; in the experiment with UACC-257 melanoma it was 96.7%. In addition, the growth in the experiment on SK-MEL-28 melanoma is 89.1%; in the experiment on SK-MEL-2 melanoma, 102%; in the experiment on EKVX NSCLC, 74.6%; in the experiment on SN12C renal, 78.1%; in the experiment with UO-31 renal it was 53.3%; with TK-10 renal, 112%. Further, the growth in the experiment on ACHN renal is 47.5%; with CAKI-1 renal, 62.3%; with A498 renal, 111%; with CCRF-CEM leukemia, 0.524% (active); in the experiment on MOLT-4 leukemia, 2.97% (active); in the experiment with SR leukemia, -3.04% (active). The growth is 53.5% in the experiment on RPMI-8226 leukemia and 72.6% in the experiment on OVCAR-8 ovarian.
On to `O=C1S/C(=C\c2ccc([N+](=O)[O-])cc2)C(=O)N1CCN1CCCCC1`, for which the growth in the experiment with 786-0 renal was 105%; in the experiment with DU-145 prostate, 119%; in the experiment with K-562 leukemia, 98.1%; in the experiment on MALME-3M melanoma it was 118%; in the experiment with RXF 393 renal, 132%; in the experiment on UACC-257 melanoma, 112%. Further, the growth in the experiment with SK-MEL-28 melanoma is 109%; in the experiment on SK-MEL-2 melanoma, 111%; with EKVX NSCLC, 104%; in the experiment with SN12C renal, 98.5%; in the experiment with UO-31 renal, 102%; in the experiment on TK-10 renal, 106%. In addition, the growth with ACHN renal was 103%; in the experiment with CAKI-1 renal, 102%; in the experiment with A498 renal it was 126%; in the experiment on CCRF-CEM leukemia it was 116%; with MOLT-4 leukemia it was 101%; with SR leukemia, 111%. The growth was 106% in the experiment on RPMI-8226 leukemia and 105% in the experiment on OVCAR-8 ovarian.
With `CC1[C@H]2[C@H](C[C@H]3[C@@H]4CC=C5c6sc(Nc7cccc(Cl)n7)nc6CC[C@]5(C)[C@H]4CC[C@@]32C)O[C@]12CC[C@@H](C)CO2` (stereo not given in full), the growth in the experiment with 786-0 renal was 105%; in the experiment on DU-145 prostate, 99.1%; with K-562 leukemia, 54.5%; in the experiment with MALME-3M melanoma, 117%; with RXF 393 renal, 123%; in the experiment on UACC-257 melanoma, 82%. Moreover, the growth was 100% in the experiment on SK-MEL-28 melanoma; 76.9% in the experiment with SK-MEL-2 melanoma; 83.8% with EKVX NSCLC; 94.5% in the experiment with SN12C renal; 85.4% in the experiment with UO-31 renal; 171% with TK-10 renal. For the same compound, the growth with ACHN renal is 96.4%; in the experiment on CAKI-1 renal, 84.8%; in the experiment on A498 renal it was 92.6%; in the experiment with CCRF-CEM leukemia, 66.6%; in the experiment with MOLT-4 leukemia, 79.8%; in the experiment on SR leukemia, 65.3%. Besides, the growth is 56.5% in the experiment on RPMI-8226 leukemia and 74.2% in the experiment with OVCAR-8 ovarian.
